A selection: hits, their analogues and other compounds. The true share with any hit is near 12%.
CHX counter – counter-screen for Shiga toxin inhibitors: cycloheximide protein synthesis inhibition. cell reporter, cycloheximide protein synthesis inhibition counterscreen. max response, %. actives 12% (n = 300,000). AID 2314; in the data active = max response mostly above about 13%, no sharp cut-off; inactive = mostly below about 14%; also: read at 38.3 µM for the half of the compounds with a filed dose
SARS PLpro yeast – SARS-CoV PLP inhibition in yeast; S. cerevisiae expressing SARS-CoV PLpro, growth rescue; Potency, µM (titrated, usually from 32.9 µM), usual class: activators; actives 0.19% (n = 330,000); also: nearly all actives have a fitted effect of over 55% in size
Shiga toxin inh – blocks Shiga toxin action in Vero cells; inhibition, % at 38.7 µM; AID 2315; Vero cells, Shiga toxin protein synthesis inhibition reporter; actives 9.2% (n = 290,000); in the data active = inhibition mostly above about 28%, no sharp cut-off; inactive = mostly below about 43%
NS1 function inh – influenza NS1 inhibition | Potency, µM (series often up to 46.1 µM) | actives 0.4% (n = 270,000) | AID 2326; also: actives are rising curves; nearly all actives have a fitted effect of over 50% in size
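Read-out: OD600 growth recovery of NS1-expressing budding yeast. Cells grown overnight at 30C in -URA glucose medium, washed, resuspended and diluted 1:100 in 2% galactose assay medium, pH 6.0. Same strain lacking NS1 served as positive control.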
A number is an active result; – = inactive; ? = inconclusive; · = not tested or not shown; [ ] = dose if it differs, or a comment. Unless noted, calls follow the shape of the full dose curve.

SMILES	CHX counter	SARS PLpro yeast	Shiga toxin inh	NS1 function inh
O=C(CN1CCCC1)Nc1ccc2c(c1)CCC2	23	–	35	·
CC(=O)c1c(C)[nH]c(C(=O)NCC2CCCCC2)c1C	–	–	63.2	–
CC(C)Oc1cc(N)c(Cl)cc1Cl	–	–	–	·
O=C(Nc1cccc(Cl)c1N1CCOCC1)c1cccnc1Cl	–	–	–	–
C=CCNc1nc(Cl)nc(NCc2ccco2)n1	–	–	–	–
CC1CCCC(C)N1C(=O)COC(=O)c1ccc2ccccc2n1 (stereo unspecified)	·	–	·	·
c1ccc(CSc2ccc(-c3ccccn3)nn2)cc1	52	?	110	·
O=C(CN1C(=O)c2cccnc2Oc2ccc(Cl)cc21)Nc1ccccc1F	13	–	–	–
CCN(CC)S(=O)(=O)c1ccc(C(=O)OCC(=O)Nc2ccc(-c3nc4ccc(C)cc4s3)cc2)cc1	74.5	–	114.7	–
C(=C\c1ccccc1)/C=N/N1CCN(c2ccccn2)CC1	39	–	48	–
c1ccc2c(c1)oc1c(Nc3ccc(CN4CCOCC4)cc3)ncnc12	92	–	106	–
CC(=O)Nc1cccc(NC(=O)c2ccc(COc3ccccc3)cc2)c1	59	–	109	–
CC(=O)c1c(C)[nH]c(C(=O)COC(=O)CCCOc2ccccc2)c1C	–	–	–	·
Cc1cnc(C(=O)Nc2ccc3c(c2)CCC3)cn1	39.0	–	81.9	–
CCC1(c2ccccc2)NC(=O)N(CC(=O)N2CCN(S(=O)(=O)c3ccccc3)CC2)C1=O (stereo unspecified)	–	–	–	–
COc1cccc(C(=O)OC(C)C(=O)NCC2CCCCC2)c1 (stereo unspecified)	·	–[6.58 µM]	·	·
Cc1nnc(SCc2cccc([N+](=O)[O-])c2)s1	18	–	–	–
CC(C)c1cccc(-c2ccc3c(c2)S(=O)(=O)c2cccc(C(=O)NCc4ccco4)c2C3=O)c1	·	–	·	·
O=C(N/N=C/c1ccc[nH]1)c1cc2ccccc2cc1O	31.5	–	78.3	–
CC(C)(C)c1ccc(-c2nnc(NC(=O)c3ccccc3)s2)cc1	–	–	–	–
COc1cc2c(cc1OC)CN(c1ccc(-c3ccccc3OC)nn1)CC2	–	–	–	–
COc1ccc2nc(NC(=O)CN(C)S(=O)(=O)c3cccs3)sc2c1	23	–	58	–
c1ccc(Cc2cc(-c3ccccc3)on2)cc1	36.5	–	90.4	–
N/C(=N\OC(=O)c1ccc(OCC(F)(F)F)nc1)c1ccc(Cl)cc1	–	–	–	–
O=C(c1cc2cc(Cl)ccc2[nH]1)N1CCCCC1	24.7	–	–	–
SMILES	CHX counter	SARS PLpro yeast	Shiga toxin inh	NS1 function inh
COc1ccc(CN=C2NN=C(c3cccc(OC)c3)CS2)cc1	42	–	82	·
COc1cc(OC)cc(C(=O)Nc2ccc([N+](=O)[O-])cn2)c1	–	–	–	–
CC1(C)Cc2nc3sc4c(=O)n(CC(=O)NCc5ccccc5)cnc4c3cc2CO1	–	–	–	–
COc1cccc(/C=N/NC(=O)NC2CCCCC2)c1O	34.4	–	51.9	–
O=C(NCCc1ccccc1)c1cnc2sccn2c1=O	43.2	–	92.9	–
COc1ccc(NC(=O)COC(C)=O)cc1OC	–	–	–	–
COc1ccc(-c2[nH]ncc2CN(C)Cc2nonc2C)c(OC)c1	–	–	–	–
CCCOC(=O)c1cc(-c2ccc(C=O)o2)ccc1Cl	29	–	–	–
c1ccc(-n2ncc3c(NCCN4CCCCC4)ncnc32)cc1	52.0	–	65.7	–
O=C(CN1CCOCCOCCOCCOCC1)Nc1ccccc1	26	–	48	–
COc1ccc(NC(=O)Nc2nnc(Cc3ccc(OC)c(OC)c3)s2)cc1	–	–	–	–
O=C(NCc1cccc(Br)c1)C1CC(c2ccccc2C(F)(F)F)=NO1 (stereo unspecified)	–	–	–	–
Cc1ccc(S(=O)(=O)Nc2nc3ccccc3nc2NCc2ccco2)cc1	59	–	74	–
COCC1CCCN(C(=O)c2ccc3oc(Cc4ccc(Cl)cc4)nc3c2)C1 (stereo unspecified)	–	–	–	–
CN(C)CCCNc1cc(C(C)(C)C)nc2c(-c3ccc(Cl)cc3)cnn12	40	–	53	–
N#Cc1nc(-c2cccs2)oc1N1CCN(Cc2ccccc2)CC1	16.1	–	–	–
CC(=O)Nc1ccc(Oc2ccc(NC(C)=O)c(NC(C)=O)c2)cc1	–	–	–	–
CC1C(=O)N(S(=O)(=O)c2ccc([N+](=O)[O-])cc2)[C@H]1c1ccc2ccccc2c1 (stereo partly specified)	–	·	–	·
O=C1C(Nc2cccc(O)c2)=C(N2CCCCC2)C(=O)c2ccccc21	35	–	51	–
O=C(CCC1CCCN(C(=O)Cc2cccc(F)c2)C1)N1CCN(c2ccccn2)CC1 (stereo unspecified)	50	–	71	–

Screening results as filed in PubChem.
